Results: PubChem BioAssay (NCI)
Compounds without any hit were thinned out: in the full panel of roughly 83,000, 20% have a hit.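 How to read the values: 0–100, growth inhibition (40 = 60% inhibited); 0, no net growth; -100 to 0, cell death (-40 = 40% of starting cells died; -100 = all dead).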 A number with no mark means an inactive call. Calls of active or inactive are those of the source. How the source made its calls: active means growth percent below 10; inactive means the rest.

Tests used:
Assay in all cases: NCI-60 one-dose screen, 48 h (100 = growth as untreated, 0 = no growth, -100 = all killed)
[1] = test system: NCI-H23 lung; details: 10 µM unless noted
[2] = test system: NCI-H226 lung; details: 10 µM unless noted
[3] = test system: DU-145 prostate; details: 10 µM unless noted
[4] = test system: MDA-MB-231 breast; details: 10 µM unless noted
[5] = test system: SF-268 CNS; details: 10 µM unless noted
[6] = test system: M14 melanoma; details: 10 µM unless noted
[7] = test system: HCT-15 colon; details: 10 µM
[8] = test system: HT29 colon; details: 10 µM unless noted
[9] = test system: UACC-62 melanoma; details: 10 µM unless noted
[10] = test system: LOX IMVI melanoma; details: 10 µM unless noted
[11] = test system: SK-MEL-28 melanoma; details: 10 µM unless noted
[12] = test system: OVCAR-8 ovarian; details: 10 µM unless noted
[13] = test system: OVCAR-5 ovarian; details: 10 µM unless noted
[14] = test system: SK-OV-3 ovarian; details: 10 µM unless noted
[15] = test system: OVCAR-3 ovarian; details: 10 µM unless noted
[16] = test system: NCI/ADR-RES ovarian; details: 10 µM unless noted
[17] = test system: MCF7 breast; details: 10 µM unless noted
[18] = test system: KM12 colon; details: 10 µM unless noted
[19] = test system: PC-3 prostate; details: 10 µM unless noted
[20] = test system: SW-620 colon; details: 10 µM unless noted

Row | Compound | growth [1] | growth [2] | growth [3] | growth [4] | growth [5] | growth [6] | growth [7] | growth [8] | growth [9] | growth [10] | growth [11] | growth [12] | growth [13] | growth [14] | growth [15] | growth [16] | growth [17] | growth [18] | growth [19] | growth [20]
1 | CC1(C)CC(=O)CC(C)(C)N1N=O | 102% | 104% | 107% | 109% | 106% | 102% | 98.1% | 99.4% | 104% | 97.1% | 109% | 102% | 104% | 105% | 101% | 100% | 97.9% | 99.1% | – | –
2 | Cc1cc(NC(=O)NCCOc2ccc(N3C(N)=NC(N)=NC3(C)C)cc2Cl)ccc1S(=O)(=O)F | 40.2% | 91.3% | 34.4% | 58% | 29% | 32.1% | 92% | 9.65% (active) | 22% | 12.8% | 51.8% | 25.3% | 26.6% | 55.4% | 53.2% | 102% | 4.3% (active) | 20.1% | -2.88% (active) | 23.4%
3 | CC1(C)N=C(N)N=C(N)N1c1ccc(OCCCCOc2ccc(S(=O)(=O)F)cc2)c(Cl)c1 | 20% | 29.6% | 24.6% | 38.3% | 17.9% | 19% | 32.8% | 8.74% (active) | 17.2% | 14.7% | 31.3% | 13.5% | 30.7% | 43.3% | 28.4% | 103% | 9.19% (active) | 9.69% (active) | 5.85% (active) | 13%
4 | CC(=O)[O][Hg][c]1nc2c(c(=O)n(C)c(=O)n2C)n1C | 106% | 108% | 107% | 102% | 110% | 101% | 107% | 95.6% | 96.3% | -28.5% (active) | 90.1% | 95.2% | 117% | 115% | 110% | 114% | 73.3% | 96.6% | 93.7% | 71.1%
5 | CN1C(=O)NC(=O)C(N=Nc2ccc(Cl)cc2)C1=O (stereo not given) | 95.3% | 105% | 106% | 85.7% | 93.5% | 81.5% | 88% | 99.1% | 49.9% | 102% | 122% | 104% | 98.9% | 120% | 105% | 83.5% | 93% | 82.6% | 94.6% | 106%
6 | C1CN1c1nc(N2CC2)nc(N2CC2)n1 | 15.8% | 58.6% | -1.22% (active) | 87.8% | 30.4% | 25.1% | 23.8% | 44.9% | 41.1% | 17% | – | – | 64.5% | 38.1% | 65.8% | 36.8% | 20.9% | 61.8% | 45.2% | 51.8%
7 | CCOc1cc(C=C(C#N)C#N)cc(Br)c1O | 99% | 106% | 103% | 109% | 95.6% | 98% | 102% | 92.5% | 105% | 97.1% | 109% | 102% | 108% | 116% | 98.8% | 104% | 96% | 103% | 98.4% | 106%
8 | CNC(=O)Oc1ccccc1 | 107% | 102% | 113% | 110% | 107% | 99.3% | 102% | 118% | 102% | 106% | 86.2% | 110% | 101% | 108% | 108% | 102% | 87% | 100% | 106% | 101%
9 | CCCCCN(CCCCC)CC(O)c1ccc(C)c(Cl)c1 (stereo not given) | 89.3% | 84.4% | 118% | 97.4% | 106% | 96% | 99.9% | 79% | 90.5% | 96.3% | 96.6% | 102% | 83.8% | 94.3% | – | 104% | 95.5% | 105% | 91.8% | 103%
